Measurements as given in PubChem BioAssay (NCI).
The panel holds about 83,000 compounds, 20% with a hit somewhere; the sample as a whole holds those more often.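 96-well plates, one dose, 48 hours. Percent growth reported; active if below 10.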 A number with no mark means an inactive call. Active and inactive are the calls of the source.

Each molecule was assayed on HL-60(TB) leukemia (assay: NCI-60 one-dose screen, 48 h (100 = growth as untreated, 0 = no growth, -100 = all killed)). Settings: 10 µM unless noted.

Going from `CC(C)C(=O)Nc1n[nH]c2cc(-c3cccc(NS(=O)(=O)C4CC4)c3)ccc12` to `OC(CNC1CCCCC1)Cn1c2ccc(I)cc2c2cc(I)ccc21` (stereo not drawn), the growth rises from 64.3% to 93.7%.

Compared with `COc1ccc2c(c1)C(=O)/C(=C/c1ccc(OCC(=O)c3ccc(Cl)cc3)cc1)O2`, `COc1ccc(-c2n[nH]c(=O)c3nc(NC(=S)Nc4ccc(Oc5ccccc5)cc4)sc23)cc1` is higher in growth: 70.2% for the first, 92.9% for the second.

Compared with `O=C1OC(c2ccc(Cl)c(Cl)c2)=C/C1=C/c1cccc([N+](=O)[O-])c1`, `COc1ccc(C(=O)c2sc3nc(-c4cccs4)ccc3c2N)cc1OC` is lower in growth: 103% for the first, 23.3% for the second.

Going from `C/C(=N\O)[C@@H]1CC[C@]2(CO)CC[C@]3(C)[C@H](CC[C@@H]4[C@@]5(C)CCCNC(C)(C)[C@@H]5CC[C@]43C)[C@@H]12` to `COC[C@H](C)n1c(C2CCOCC2)nc2cnc3cc(-c4c(C)noc4C)c(OC)cc3c21`, the growth falls from 95.1% to 31.5%.

Going from `COc1ccc(C2=NN(c3ccc(S(N)(=O)=O)cc3)C(c3cn(-c4ccccc4)nc3-c3ccc(Cl)cc3)C2)cc1` (stereo not drawn) to `Cn1c(=O)c2c(nc(Cl)n2CCl)n(C)c1=O`, the growth falls from 84.5% to 45.7%.

For `COc1ccc(C(=O)c2cc(OC)c(OC)c(OC)c2)cc1O`, the growth was -29.1% (active).
`Nc1ccc(-n2c(=O)oc3ccc(Cl)cc3c2=O)c(Cl)c1` was tested, and the growth was -42.8% (active).
With `CCCCCCCC(=O)SCC/C=C/[C@@H]1CC(=O)NCc2nc(cs2)C2=N[C@@](C)(CS2)C(=O)N[C@@H](C(C)C)C(=O)N1` the growth was 8.7% (active).
